The structures appear in SMILES notation. Results filed as inconclusive are left out. Values without a mark were called inactive. The source made the active and inactive calls. Calls follow the shape of the full dose curve.
% is scaled to controls: 0 for no effect and ±100 for the full control effect; potency is read from the fitted curve at half-maximal effect.

The nature of this test: p53 small molecule agonists, cell-based qHTS assay: qHTS cell viability counter screen (AID 1963581). Also: nearly all actives have a fitted effect of over 45% in size. Conditions: p53RE-bla HCT-116 viability, ATP luminescence, 16 h; series mostly up to 66 µM; activity change, negative = cytotoxicity: at the top concentration. The text has this: National Center for Advancing Translational Sciences [NCATS]
Division of Preclinical Innovation [DPI]
U.S. Environmental Protection Agency [EPA]
National Institutes of Environmental Health Sciences [NIEHS]
National Toxicology Program [NTP]
U.S. Food and Drug Administration [FDA]
p53, a tumor suppressor protein, is activated following cellular insult, including DNA damage and other cellular stresses. The activation of p53 regulates cell fate by inducing DNA repair, cell cycle arrest, apoptosis, or cellular senescence. The activation of p53, therefore, is a good indicator of DNA damage and other cellular stresses. The CellSensor p53RE-bla HCT-116 cell line (Invitrogen) contains a stably integrated beta-lactamase reporter gene under control of the p53 response elements. The activation of the reporter gene under culture conditions can be detected by fluorescence intensity. This cell line was used to screen the Tox21 compound library in a 1536-well plate format and to identify agonists that activate the p53 signaling pathway. The cytotoxicity of the Tox21 compound library against the p53 RE-bla HCT-116 cell line was tested in parallel by measuring the intra cellular ATP content in the same wells.
Tox21 Assay Protocol Summary:
The p53RE-bla cells were dispensed at 4,000 cells/5 ul/well in 1536-well black wall/clear bottom plates using a Multidrop dispenser. After the assay plates were incubated at a 37 C/5% CO2 incubator for 5 hours, 23 nL of compounds dissolved in DMSO, positive controls or DMSO only was transferred to the assay plate by a pin tool. The plates were incubated at 37 C for 16 hours. After 1 uL of LiveBLAzerTM B/G FRET substrate was added using a Flying Reagent Dispenser, the plates were incubated at room temperature for 2 hours, and fluorescence intensity was measured by an Envision plate reader. For cell viability readout that measures cytotoxicity, 4 ul/well of CellTiter-Glo reagent was added into the assay plates using a Flying Reagent Dispenser. After 30 min incubation at room temperature, the luminescence intensity in the plates was measured using a ViewLux plate reader.
Regarding `c1ccc(SSc2ccccc2)cc1`, the “activity change, negative = cytotoxicity” value is -28.7%. On the same count and under the same terms, with `Cc1cccc(C)c1NC(=O)c1cc(S(N)(=O)=O)c(Cl)cc1O` the figure was -0.684% [at 30.3 µM]; with `Cc1cccc(C(=O)O)c1[N+](=O)[O-]`, 0.175%; with `Nc1nc(-c2ccc([N+](=O)[O-])cc2)cs1`, 11.8%.

Turning to `CCCC(c1cc(C(C)(C)C)c(O)cc1C)c1cc(C(C)(C)C)c(O)cc1C`, the Potency was 5.83 µM (active).

For the molecule `N#CC1(N)CCCCC1`, the “activity change, negative = cytotoxicity” value was -11.1%.

Regarding `NCCCNCCSP(=O)(O)O`, the activity change, negative = cytotoxicity is 5.99% [at 5.99 µM].

With `CCCCOC(=O)C(C)CC` (stereo not given), the “activity change, negative = cytotoxicity” value was -1.33%. With `NC1CCN(c2nc3c(cc2F)c(=O)c(C(=O)O)cn3-c2ccc(F)cc2F)C1` (stereo not given), the “activity change, negative = cytotoxicity” value is 3.54% [at 30.3 µM]. Consider `CC(=O)Nc1ccc(N)cc1`, for which the “activity change, negative = cytotoxicity” value is 0.629%. `O=c1[nH]c(=O)c2[nH]c(=O)[nH]c2[nH]1`: the activity change, negative = cytotoxicity is -12.2% [at 5.99 µM]. Take `CC(=O)c1ccc(Cl)c(Cl)c1Cl`: the “activity change, negative = cytotoxicity” value is 6.57%. Consider `CCCCCCCC/C=C\CCCCCCCCCCCC(=O)O`, for which the “activity change, negative = cytotoxicity” value was 11.2%. Turning to `C=CCCCCCCCCC=O`, the “activity change, negative = cytotoxicity” value is 1.6%. Take `O=C(CCCN1CCC(O)(c2ccc(Br)cc2)CC1)c1ccc(F)cc1`: the “activity change, negative = cytotoxicity” value is 12.9% [at 30.3 µM]. On the same count and under the same terms, next, `COc1ccc(-c2coc3cc(O)ccc3c2=O)cc1`: 5.58%; `CCC(=O)Oc1ccc2c(c1)CC[C@@H]1[C@@H]2CC[C@@]2(C)[C@H]1C[C@@H](OC(=O)CC)[C@@H]2OC(=O)CC`: 1.81% [at 30.3 µM]. For the molecule `O=c1c2ccccc2nnn1CCl`, the “activity change, negative = cytotoxicity” value is -5.23%. The same measure, in the same setting: with `CCOC(=O)[C@H](CCc1ccccc1)N[C@@H](C)C(=O)N1Cc2cc(OC)c(OC)cc2C[C@H]1C(=O)O` the figure was 22.8% [at 30.3 µM]. In the case of `COc1ncnc(NS(=O)(=O)c2ccc(N)cc2)c1OC`, the “activity change, negative = cytotoxicity” value is -16.9% [at 30.3 µM]. `CN(C)[C@@H]1C(=O)C(C(=O)NCN2CCCC2)=C(O)[C@@]2(O)C(=O)C3=C(O)c4c(O)cccc4[C@@](C)(O)C3C[C@@H]12` (stereo not given in full): the “activity change, negative = cytotoxicity” value was 1.7% [at 30.3 µM].

As to `Cc1cscn1`, the “activity change, negative = cytotoxicity” value was -14.2%. As for `C=COCCCCO`, the “activity change, negative = cytotoxicity” value was 3.12%. With `COS(=O)(=O)C(F)(F)F`, the “activity change, negative = cytotoxicity” value was 15.3%.

In the case of `CN1CC(=O)NC1=N`, the “activity change, negative = cytotoxicity” value was 0.205% [at 30.3 µM]. On to `O=C(O)c1ccncc1`, for which the “activity change, negative = cytotoxicity” value was -0.716%. In the case of `Cc1ccc(S)cc1`, the “activity change, negative = cytotoxicity” value is 16.6%. On to `O=C(/C=C/c1ccc(O)c(O)c1)O[C@@H]1C[C@](O)(C(=O)O)C[C@@H](O)[C@H]1O`, for which the “activity change, negative = cytotoxicity” value was -12.7%.

On to `CC(=O)Nc1ccc(C)c(Cl)c1`, for which the “activity change, negative = cytotoxicity” value was -10.3%. As to `CCCCCCCCCCCCCc1ccccc1`, the “activity change, negative = cytotoxicity” value is -2.16% [at 30.3 µM]. Regarding `CCN(CC)CCOc1ccc(C(O)(Cc2ccc(Cl)cc2)c2ccc(C)cc2)cc1` (stereo not given), the Potency was 19.9 µM (active). Regarding `CCCCOc1ccc(OCCCN2CCOCC2)cc1`, the “activity change, negative = cytotoxicity” value is -3.72% [at 30.3 µM]. For the molecule `CCCCC(CC)COC(=O)CCCCCCCCC(=O)OCC(CC)CCCC` (stereo not given), the “activity change, negative = cytotoxicity” value is -0.546%. Turning to `Cc1nc2n(c(=O)c1CCN1CCC(c3noc4cc(F)ccc34)CC1)CCCC2`, the “activity change, negative = cytotoxicity” value was -13.8% [at 30.3 µM]. On to `CCCCCCCCCCCCCCCCOP(=O)([O-])OCC[N+](C)(C)C`, for which the “activity change, negative = cytotoxicity” value is 26.9% [at 30.3 µM].

For the molecule `O=C(O)C1CCC1`, the “activity change, negative = cytotoxicity” value is 8.45% [at 30.3 µM].

Take `Cc1nc2ccccc2n1Cc1ccc(Cl)cc1`: the “activity change, negative = cytotoxicity” value was -11.9% [at 30.3 µM].

With `CCCCCCCCCCCCCCCC[N+](C)(C)CCN(Cc1ccc(OC)cc1)c1ncccn1`, the “activity change, negative = cytotoxicity” value was -24.2% [at 30.3 µM]. `CN1C(=O)N(c2ccccc2Br)Cc2cnc(Nc3ccc4c(c3)OCC(CO)O4)nc21` (stereo not given): the “activity change, negative = cytotoxicity” value was 12.3%. `C#CCN[C@@H]1CCc2ccccc21`: the “activity change, negative = cytotoxicity” value was -9.8% [at 30.3 µM].

These data come from PubChem BioAssay (Tox21).
